Several values for one entry are separate records, joined by “and”; a condition that tells them apart may be missing. Equal values may be shown once. ± gives the standard deviation of the averaged measurements.

Here are results for 32 compounds from the supplement of paper PMC7393113.

The test system of the experiment is iBMDM (immortalised mouse bone-marrow-derived macrophages), LPS-stimulated. The experiment in a line: mitochondrial superoxide (MitoSOX fluorescence) fold increase over unstimulated control; higher = more LPS-induced mitochondrial ROS (less inhibition). The note with it: inhibitor concentration: 500 nM, LPS: 100 ng/ml. Summed up: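 Values are fold induction of mitochondrial superoxide relative to untreated macrophages, as a mean of replicates. Immortalised mouse bone-marrow-derived macrophages, seeded in triplicate in black 96-well plates, spent 20 h in phenol-red-free 1% FCS/DMEM before a 30 min pretreatment with kinase inhibitors (500 nM). After 10 min loading with 1 μM MitoSox, cells received LPS (100 ng/ml), and fluorescence (510/580 nm) was measured every 60 min for 4 h.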

Turning to `C[C@@H]1COC(Nc2ccc3ncnc(Nc4ccc(OCc5nccs5)c(Cl)c4)c3c2)=N1` [Varlitinib], the mitochondrial superoxide runs as follows: (time after LPS: 1 h) 1.3 ± 0.019; (time after LPS: 2 h) 1.39 ± 0.09; (time after LPS: 4 h) 1.69 ± 0.08.

Take `COc1cc2ncnc(Nc3ccc(Cl)cc3F)c2cc1OC`: the mitochondrial superoxide worked out at 1.12 ± 0.029 (time after LPS: 1 h), 1.24 ± 0.037 (time after LPS: 2 h) and 1.271 ± 0.0046 (time after LPS: 4 h).

`CCOc1ccn(-c2ccc(F)cc2)c(=O)c1C(=O)Nc1ccc(Oc2ccnc(N)c2Cl)c(F)c1`: the mitochondrial superoxide by setting is: (time after LPS: 1 h) 1.25 ± 0.045; (time after LPS: 2 h) 1.28 ± 0.084; (time after LPS: 4 h) 1.28 ± 0.017.

Take `O=C(c1ccc(Nc2nccc(-c3cc4ccccc4s3)n2)cc1)N1CCC(N2CCCC2)CC1` [IKK-16 (IKK Inhibitor VII)]: the mitochondrial superoxide is 1.08 ± 0.084 (time after LPS: 1 h), 1.09 ± 0.087 (time after LPS: 2 h) and 1.16 ± 0.17 (time after LPS: 4 h).

For `C[C@H](NC(=O)/C(C#N)=C/c1cccc(Br)n1)c1ccccc1`, the mitochondrial superoxide reads like this: (time after LPS: 1 h) 1.21 ± 0.039; (time after LPS: 2 h) 1.368 ± 0.011; (time after LPS: 4 h) 1.5 ± 0.04.

Take `CS(=O)(=O)c1ccc(-c2cnc(N)c(C(=O)Nc3ccccc3)n2)cc1`: the mitochondrial superoxide is, setting by setting: (time after LPS: 1 h) 1.23 ± 0.053; (time after LPS: 2 h) 1.46 ± 0.052; (time after LPS: 4 h) 1.6 ± 0.078.

On to `CCn1c2ccccc2c2cc(Nc3ccnc(NCCCN4CCOCC4)n3)ccc21`, for which the mitochondrial superoxide turned out to be 1.41 ± 0.063 (time after LPS: 1 h), 1.54 ± 0.086 (time after LPS: 2 h) and 1.67 ± 0.096 (time after LPS: 4 h).

For the compound `CN(C)C/C=C/C(=O)Nc1cc2c(Nc3ccc(F)c(Cl)c3)ncnc2cc1O[C@H]1CCOC1` [Afatinib (BIBW2992)], the mitochondrial superoxide (time after LPS: 1 h) was determined as 1.54 ± 0.068, the mitochondrial superoxide (time after LPS: 2 h) worked out at 1.6 ± 0.047 and the mitochondrial superoxide (time after LPS: 4 h) was 1.77 ± 0.11.

`Cc1cc(CN2CCN(c3c(Br)cnc4nc(-c5ccc(N6CCN(C)CC6)cc5)[nH]c34)CC2)no1`: the mitochondrial superoxide was determined as 1.27 ± 0.038 (time after LPS: 1 h), 1.4 ± 0.019 (time after LPS: 2 h) and 1.68 ± 0.13 (time after LPS: 4 h).

In the case of `Cc1ncc(-c2ccnc(Nc3ccc(S(C)(=O)=O)cc3)n2)n1C(C)C`, the mitochondrial superoxide is, setting by setting: (time after LPS: 1 h) 1.36 ± 0.052; (time after LPS: 2 h) 1.46 ± 0.063; (time after LPS: 4 h) 1.6 ± 0.11.

As for `Cn1cc(-c2ccc3nnc(C(F)(F)c4ccc5ncccc5c4)n3n2)cn1`, the mitochondrial superoxide was found to be 1.4 ± 0.062 (time after LPS: 1 h), 1.44 ± 0.015 (time after LPS: 2 h) and 1.5 ± 0.019 (time after LPS: 4 h).

Regarding `COc1ncc(-c2ccc3nccc(-c4ccnnc4)c3c2)cc1NS(=O)(=O)c1ccc(F)cc1F`, the mitochondrial superoxide is, setting by setting: (time after LPS: 1 h) 1.28 ± 0.049; (time after LPS: 2 h) 1.42 ± 0.033; (time after LPS: 4 h) 1.52 ± 0.077.

Turning to `Cc1cnc(NC(=O)Nc2cc(Br)c(C)cc2OC[C@@H]2CNCCO2)cn1`, the mitochondrial superoxide (time after LPS: 1 h) came out at 1.116 ± 0.011, the mitochondrial superoxide (time after LPS: 2 h) came to 1.262 ± 0.0098 and the mitochondrial superoxide (time after LPS: 4 h) is 1.55 ± 0.052.

Turning to `Cc1cc(Nc2cc(N3CCN(C)CC3)nc(/C=C/c3ccccc3)n2)n[nH]1`, the mitochondrial superoxide was found to be 1.19 ± 0.044 (time after LPS: 1 h), 1.21 ± 0.011 (time after LPS: 2 h) and 1.32 ± 0.03 (time after LPS: 4 h).

For the compound `Nc1ccc(-c2ccc3ncc4ccc(=O)n(-c5cccc(C(F)(F)F)c5)c4c3c2)cn1` [Torin 2], the mitochondrial superoxide by setting is: (time after LPS: 1 h) 1.18 ± 0.042; (time after LPS: 2 h) 1.17 ± 0.05; (time after LPS: 4 h) 1.24 ± 0.1.

Take `Cc1cc(Nc2nc(N[C@@H](C)c3ccc(F)cc3)c(C#N)cc2F)n[nH]1`: the mitochondrial superoxide (time after LPS: 1 h) came to 1.09 ± 0.054, the mitochondrial superoxide (time after LPS: 2 h) came out at 1.18 ± 0.028 and the mitochondrial superoxide (time after LPS: 4 h) was 1.31 ± 0.085.

Turning to `Nc1nc(N)c2nc(-c3cccc(O)c3)cnc2n1`, the mitochondrial superoxide runs as follows: (time after LPS: 1 h) 1.03 ± 0.016; (time after LPS: 2 h) 1.04 ± 0.043; (time after LPS: 4 h) 1.09 ± 0.046.

On to `COc1cc2ncc(-c3ccccc3)nc2cc1OC` [Tyrphostin AG 1296], for which the mitochondrial superoxide reads like this: (time after LPS: 1 h) 1.469 ± 0.014; (time after LPS: 2 h) 1.47 ± 0.017; (time after LPS: 4 h) 1.58 ± 0.021.

As for `CS(=O)(=O)c1cccc(CNc2nc(Nc3ccc4c(c3)CCC(=O)N4)ncc2C(F)(F)F)c1`, the mitochondrial superoxide is 1.2 ± 0.044 (time after LPS: 1 h), 1.24 ± 0.056 (time after LPS: 2 h) and 1.3 ± 0.014 (time after LPS: 4 h).

Regarding `CC(C)CCN1c2nc(Nc3cc(F)c(O)c(F)c3)ncc2N(C)C(=O)C1C` (stereo unspecified), the mitochondrial superoxide is, setting by setting: (time after LPS: 1 h) 1.14 ± 0.036; (time after LPS: 2 h) 1.21 ± 0.047; (time after LPS: 4 h) 1.321 ± 0.0097.

With `N#CC[C@H](C1CCCC1)n1cc(-c2ncnc3[nH]ccc23)cn1`, the mitochondrial superoxide is 1.19 and 1.09 (time after LPS: 1 h); 1.29 and 1.15 (time after LPS: 2 h); 1.35 and 1.29 (time after LPS: 4 h).

As to `O=c1cc(N2CCOCC2)oc2c1ccc1ccccc12`, the mitochondrial superoxide runs as follows: (time after LPS: 1 h) 1.13 ± 0.049; (time after LPS: 2 h) 1.11 ± 0.062; (time after LPS: 4 h) 1.17 ± 0.062.

For `O=P(O)(O)C(O)(Cn1ccnc1)P(=O)(O)O` [Zoledronic Acid], the mitochondrial superoxide came to 1.27 ± 0.02 (time after LPS: 1 h), 1.29 ± 0.085 (time after LPS: 2 h) and 1.4 ± 0.16 (time after LPS: 4 h).

Regarding `COc1cc2ncnc(Nc3ccc(F)c(Cl)c3)c2cc1OCCCN1CCOCC1` [Gefitinib (ZD1839)], the mitochondrial superoxide runs as follows: (time after LPS: 1 h) 1.6 ± 0.048; (time after LPS: 2 h) 1.71 ± 0.044; (time after LPS: 4 h) 1.77 ± 0.025.

`CCn1cc(-c2ccnc3[nH]c(-c4cccc(CN(C)C)c4)cc23)c(-c2ccc(NC(=O)N(C)C)cc2)n1` had a mitochondrial superoxide (time after LPS: 1 h) of 1.27 ± 0.026, a mitochondrial superoxide (time after LPS: 2 h) of 1.45 ± 0.047 and a mitochondrial superoxide (time after LPS: 4 h) of 1.71 ± 0.16.

For `CN1CCN(S(=O)(=O)c2ccc(-c3cnc(N)c(C(=O)Nc4cccnc4)n3)cc2)CC1`, the mitochondrial superoxide runs as follows: (time after LPS: 1 h) 1.34 ± 0.053; (time after LPS: 2 h) 1.46 ± 0.031; (time after LPS: 4 h) 1.63 ± 0.03.

In the case of `CCc1cnn2c(NCc3ccc[n+]([O-])c3)cc(N3CCCC[C@H]3CCO)nc12`, the mitochondrial superoxide is 1.28 ± 0.066 (time after LPS: 1 h), 1.33 ± 0.055 (time after LPS: 2 h) and 1.63 ± 0.066 (time after LPS: 4 h).

As for `O=C(/C=C/c1ccc(O)c(O)c1)c1ccc(O)cc1O` [Butein], the mitochondrial superoxide is, setting by setting: (time after LPS: 1 h) 1.49 ± 0.065; (time after LPS: 2 h) 1.65 ± 0.067; (time after LPS: 4 h) 1.85 ± 0.019.

On to `COc1cc2nccc(Oc3ccc(NC(=O)NC4CC4)c(Cl)c3)c2cc1C(N)=O` [Lenvatinib (E7080)], for which the mitochondrial superoxide runs as follows: (time after LPS: 1 h) 1.45 ± 0.042; (time after LPS: 2 h) 1.71 ± 0.053; (time after LPS: 4 h) 1.73 ± 0.15.

For the compound `CNCc1ccc(-c2cc(-c3nc(-c4ccc(S(=O)(=O)C(C)C)cc4)cnc3N)on2)cc1`, the mitochondrial superoxide reads like this: (time after LPS: 1 h) 1.12 ± 0.068; (time after LPS: 2 h) 1.24 ± 0.057; (time after LPS: 4 h) 1.26 ± 0.018.

As for `CCC(=O)Nc1cccc(Oc2nc(Nc3ccc(N4CCN(C)CC4)cc3OC)ncc2Cl)c1`, the mitochondrial superoxide is 1.39 ± 0.084 (time after LPS: 1 h), 1.51 ± 0.091 (time after LPS: 2 h) and 1.79 ± 0.061 (time after LPS: 4 h).

For the compound `COc1ccc(Cl)cc1NC(=O)Nc1cc(C)nc2ccccc12`, the mitochondrial superoxide runs as follows: (time after LPS: 1 h) 1.42 ± 0.05; (time after LPS: 2 h) 1.55 ± 0.055; (time after LPS: 4 h) 1.652 ± 0.011.
